The target of this assay is Serine/threonine-protein kinase pim-1 (Homo sapiens) (UniProt P11309). Description: compound-induced PIM1 thermal stabilization – biophysical, human, melting temperature shift (AID 393). To be noted: Thermal shift assay, active compounds read high; at 10 µM, protein 2 µM, buffer 10 mM PIPES, pH 6.5, NaCl 150 mM unless noted.

Calls of active or inactive are those of the source. The rule behind the calls is not given here.

This passage reports Tm shift results from PubChem BioAssay AID393 (SGCOxCompounds, 2006).

Serine/threonine-protein kinase pim-1 (Homo sapiens), sequence (P11309 whole entry, looked up): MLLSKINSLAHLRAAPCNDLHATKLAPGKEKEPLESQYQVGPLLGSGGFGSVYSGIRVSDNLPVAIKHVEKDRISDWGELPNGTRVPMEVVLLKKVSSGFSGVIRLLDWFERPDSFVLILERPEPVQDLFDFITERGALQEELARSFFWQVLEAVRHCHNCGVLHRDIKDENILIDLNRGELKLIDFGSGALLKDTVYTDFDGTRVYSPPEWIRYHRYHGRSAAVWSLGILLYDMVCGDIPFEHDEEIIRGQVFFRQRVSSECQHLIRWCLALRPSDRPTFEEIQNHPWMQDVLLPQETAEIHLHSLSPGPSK

`Nc1ccc(-c2cnc3ccc(NC4CCOCC4)nn23)cc1`: the Tm shift is 4.71 Celsius (active).

Regarding `OCC(O)CCO/N=C1/C(c2c(O)[nH]c3ccccc23)=Nc2ccccc21` (stereo not given), the Tm shift was 4.1 Celsius [at 10 µM, protein 2 µM, buffer 10 mM Na Citrate, pH 6.5, NaCl 150 mM] (active).

Consider `c1csc(-c2cnc3ccc(NCC4CC4)nn23)c1`, for which the Tm shift was 4.75 Celsius [at 5 µM, protein 1 µM, buffer 10 mM HEPES] (active).

Take `CC(C)[C@@H](CO)Nc1ccc2ncc(-c3cccc(F)c3)n2n1`: the Tm shift was 5.64 Celsius (active).

Regarding `CC(C)[C@@H](CO)Nc1ccc2ncc(-c3ccc(C#N)cc3)n2n1`, the Tm shift is 4.53 Celsius (active).

With `CCn1c(O)c(C2=NC(=S)NC2=O)c2ccccc21`, the Tm shift is 3.12 Celsius (active).

`O=C1c2ccccc2-c2n[nH]c3cccc1c23`: the Tm shift is 4.2 Celsius [at 10 µM, protein 2 µM, buffer 10 mM Na Citrate, pH 6.5, NaCl 150 mM] (active).

Turning to `Clc1cccc(Nc2ccn3ncc(-c4ccc5c(c4)OCO5)c3n2)c1`, the Tm shift was 6.19 Celsius (active).

For the compound `CCCCc1c(-c2ccc(O)cc2)[nH]c2nccnc12`, the Tm shift was 4 Celsius [at 10 µM, protein 2 µM, buffer 10 mM Na Citrate, pH 6.5, NaCl 150 mM] (active).

For the compound `O=c1[nH]c2ncc(-c3cccnc3)nc2n1C1CCCC1`, the Tm shift is 3.12 Celsius [at 10 µM, protein 2 µM, buffer 25 mM HEPES, pH 7.5, NaCl 250 mM] (active).
